Measurements as given in PMC9838217, “Structure of SALL4 zinc finger domain reveals link between AT-rich DNA binding and Okihiro syndrome”.
Where a chain is given by its changes, count along the chain named.

Columns and labels:
Experiment in all cases: HT-SELEX; high values mean tight binding
Settings in all cases: protein: recombinant; vector His6-GST; dsDNA, one strand shown
SALL4 ZFC4 WT (HT-SELEX) = target: T1, SALL4 ZFC4 WT (HT-SELEX) (Mus musculus, UniProt Q8BX22 870-940)
T1 sequence: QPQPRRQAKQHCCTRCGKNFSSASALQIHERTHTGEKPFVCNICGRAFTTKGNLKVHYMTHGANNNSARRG
Summary of the method: (§1)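 Purified recombinant mouse SALL4 zinc finger cluster 4 (residues 870–940, 1 µg) was incubated with library DNA (1.5 µg first cycle, 200 ng later) in 100 µl of 10 mM Tris–HCl pH 7.5, 50 mM NaCl, poly(dI-dC) and DTT for 10 min at room temperature, with Ni2+ bead capture and reselection for up to 6 cycles in triplicate. MiSeq reads were scanned for 6-mers. Binding signal is each canonical k-mer's read fraction as fold change relative to the initial random library.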

[1] = target: T2, SALL4 ZFC4 R900W (HT-SELEX) (Mus musculus, UniProt Q8BX22 870-940, R900W)
T2 sequence: T1 sequence with R31W
Summary of the method: as §1

[2] = target: T3, SALL4 ZFC4 G921D (HT-SELEX) (Mus musculus, UniProt Q8BX22 870-940, G921D)
T3 sequence: T1 sequence with G52D
Summary of the method: as §1

Row | Sequence | binding signal (SALL4 ZFC4 WT (HT-SELEX)) [fold-change vs cycle 0] | binding signal [1] [fold-change vs cycle 0] | binding signal [2] [fold-change vs cycle 0]
1 | GAAAGC | 0.586 ± 0.0266 | 0.698 ± 0.0129 | 0.775 ± 0.0469
2 | AGGCAT | 0.627 ± 0.0329 | 0.715 ± 0.0142 | 0.816 ± 0.0443
3 | ATACGC | 0.486 ± 0.0113 | 0.531 ± 0.0184 | 0.66 ± 0.0195
4 | CTCCCC | 0.313 ± 0.0129 | 0.36 ± 0.0359 | 0.456 ± 0.0544
5 | ATTGAA | 2.11 ± 0.107 | 2.06 ± 0.169 | 1.86 ± 0.169
6 | AACCAG | 0.772 ± 0.0439 | 0.91 ± 0.0252 | 0.941 ± 0.0329
7 | ATAACG | 1.39 ± 0.0783 | 1.3 ± 0.0579 | 1.23 ± 0.0819
8 | ATGGTA | 1.45 ± 0.0382 | 1.48 ± 0.0495 | 1.4 ± 0.052
9 | TATCCA | 1.41 ± 0.0597 | 1.44 ± 0.0638 | 1.34 ± 0.0962
10 | GAGTTA | 1.47 ± 0.0406 | 1.52 ± 0.0183 | 1.45 ± 0.0562
11 | ACCTAG | 0.875 ± 0.0697 | 0.986 ± 0.0422 | 1.04 ± 0.0407
12 | CGGTAA | 0.676 ± 0.0195 | 0.74 ± 0.026 | 0.792 ± 0.0302
13 | TATTAA | 5.02 ± 0.457 | 2.69 ± 0.232 | 2.25 ± 0.285
14 | CCCCTC | 0.31 ± 0.0217 | 0.35 ± 0.0216 | 0.456 ± 0.0591
15 | CCTTCA | 0.899 ± 0.0192 | 1.05 ± 0.0389 | 1.06 ± 0.0107
16 | TATTCA | 2.4 ± 0.138 | 2.03 ± 0.0979 | 1.83 ± 0.191
17 | AGCTTA | 1.21 ± 0.0616 | 1.28 ± 0.0778 | 1.27 ± 0.0883
18 | ATGGAA | 1.5 ± 0.0823 | 1.48 ± 0.0671 | 1.36 ± 0.0808
19 | CACTAC | 0.801 ± 0.0178 | 0.9075 ± 0.0089 | 0.938 ± 0.0237
20 | AACTGC | 0.6 ± 0.0299 | 0.647 ± 0.0277 | 0.741 ± 0.0348

Row | Sequence | binding signal (SALL4 ZFC4 WT (HT-SELEX)) [fold-change vs cycle 0] | binding signal [1] [fold-change vs cycle 0] | binding signal [2] [fold-change vs cycle 0]
21 | AAACCG | 0.532 ± 0.0183 | 0.604 ± 0.0163 | 0.705 ± 0.0593
22 | ATCAGA | 1.37 ± 0.0717 | 1.43 ± 0.0639 | 1.38 ± 0.109
23 | GCTCAA | 0.548 ± 0.03 | 0.644 ± 0.0305 | 0.763 ± 0.038
24 | TACTCA | 1.43 ± 0.0381 | 1.5 ± 0.0664 | 1.42 ± 0.0998
25 | ACATCG | 0.64 ± 0.0291 | 0.729 ± 0.00758 | 0.829 ± 0.0505
26 | CTAGGC | 0.314 ± 0.00866 | 0.38 ± 0.00705 | 0.509 ± 0.0429
27 | AACTTA | 2.13 ± 0.126 | 2.11 ± 0.126 | 1.89 ± 0.231
28 | GCTTGA | 0.627 ± 0.00807 | 0.737 ± 0.0133 | 0.831 ± 0.0377
29 | AAGTGA | 1.34 ± 0.0271 | 1.52 ± 0.0501 | 1.42 ± 0.0562
30 | AAAGCA | 1.06 ± 0.0392 | 1.13 ± 0.0246 | 1.14 ± 0.0213
31 | TGACCA | 0.72 ± 0.0319 | 0.823 ± 0.0121 | 0.899 ± 0.0281
32 | AACGTT | 1.19 ± 0.0242 | 1.33 ± 0.0216 | 1.24 ± 0.0303
33 | AAGACC | 0.72 ± 0.0283 | 0.834 ± 0.0193 | 0.911 ± 0.0351
34 | ATGACG | 0.724 ± 0.0223 | 0.789 ± 0.0467 | 0.852 ± 0.0204
35 | ACTGTG | 0.743 ± 0.0431 | 0.842 ± 0.0558 | 0.876 ± 0.035
36 | CACCTA | 0.824 ± 0.0556 | 0.915 ± 0.0444 | 0.976 ± 0.0474
37 | CGTGAG | 0.437 ± 0.0456 | 0.501 ± 0.006 | 0.607 ± 0.0306
38 | AAGTGT | 1.24 ± 0.0333 | 1.35 ± 0.0203 | 1.3 ± 0.0159
39 | ACTGAC | 0.782 ± 0.026 | 0.909 ± 0.0341 | 0.934 ± 0.016
40 | GTCCAA | 0.622 ± 0.0212 | 0.742 ± 0.0519 | 0.828 ± 0.0714

Row | Sequence | binding signal (SALL4 ZFC4 WT (HT-SELEX)) [fold-change vs cycle 0] | binding signal [1] [fold-change vs cycle 0] | binding signal [2] [fold-change vs cycle 0]
41 | TGATAA | 2.35 ± 0.175 | 2.08 ± 0.2 | 1.87 ± 0.208
42 | AAAGGC | 0.475 ± 0.0422 | 0.571 ± 0.0175 | 0.688 ± 0.0599
43 | TTCCAA | 1.24 ± 0.0535 | 1.32 ± 0.0456 | 1.29 ± 0.0721
44 | AACGTA | 1.18 ± 0.0508 | 1.3 ± 0.0339 | 1.23 ± 0.0704
45 | ACGATG | 0.719 ± 0.0288 | 0.794 ± 0.00845 | 0.87 ± 0.00912
46 | CAAAAG | 1.03 ± 0.0267 | 1.17 ± 0.0219 | 1.153 ± 0.00875
47 | CTTCCA | 0.834 ± 0.0174 | 0.975 ± 0.0211 | 1.02 ± 0.0304
48 | ATACTG | 1.31 ± 0.0361 | 1.4 ± 0.0644 | 1.36 ± 0.0801
49 | CCTCCC | 0.317 ± 0.0293 | 0.372 ± 0.0347 | 0.467 ± 0.0525
50 | AATCGT | 1.18 ± 0.0336 | 1.21 ± 0.0227 | 1.23 ± 0.0244
51 | ATTGAC | 1.17 ± 0.0362 | 1.31 ± 0.032 | 1.3 ± 0.0284
52 | AAAGGT | 1.26 ± 0.075 | 1.41 ± 0.06 | 1.29 ± 0.0787
53 | ACCCAG | 0.455 ± 0.0148 | 0.526 ± 0.0133 | 0.628 ± 0.0574
54 | AACAGA | 1.28 ± 0.057 | 1.41 ± 0.0434 | 1.35 ± 0.0868
55 | CCGAAG | 0.38 ± 0.0225 | 0.441 ± 0.0244 | 0.553 ± 0.046
56 | TCCCAA | 0.743 ± 0.0235 | 0.826 ± 0.0256 | 0.872 ± 0.0393
57 | GTGAAC | 0.832 ± 0.046 | 0.941 ± 0.022 | 1.01 ± 0.0456
58 | TTCGAA | 1.05 ± 0.0775 | 1.14 ± 0.0752 | 1.15 ± 0.0514
59 | AACAAG | 1.28 ± 0.0479 | 1.5 ± 0.0772 | 1.39 ± 0.0671
60 | ACAGTA | 1.35 ± 0.0516 | 1.47 ± 0.111 | 1.37 ± 0.127
